Data reported in PubChem BioAssay (NCATS).
Inconclusive results are not listed. Where a call stands in place of a potency, no number is given. For part of these data: Measured potencies and affinities stand elsewhere. Activity calls are given as the source filed them.

Key:
[1] = Ebola virus entry cell assay, ratio channel
[2] = Ebola virus entry reporter assay, green channel fluorescence
[3] = qHTS assay to identify small molecule inhibitors of chordoma cells - UCH-1 (AID 1259355; active = well fitted curve in the direction sought with a large enough effect; an effect the other way counts as inactive or inconclusive; also: nearly all actives have a fitted effect of over 55% in size); conditions: UCH-1 chordoma viability, CellTiter-Glo, 48 h, combination; series mostly up to 46.1 µM
Outline: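 Screening used approved and investigational drugs in 15-point titration against 800 seeded cells per well. A fixed combination of auranofin with camptothecin, doxorubicin, rubitecan and topotecan followed compound addition, and growth was scored by CellTiter-Glo after 48hr.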

[4] = qHTS assay to identify small molecule inhibitors of chordoma cells - UCH-2 (AID 1259356; active = well fitted curve in the direction sought with a large enough effect; an effect the other way counts as inactive or inconclusive); conditions: UCH-2 chordoma viability, CellTiter-Glo ATP luminescence, 48 h; series mostly up to 46.1 µM
[5] = P-glycoprotein substrates identified in KB-3-1 adenocarcinoma cell line, qHTS therapeutic library screen (AID 1346986; active = well fitted curve in the direction sought with a large enough effect; an effect the other way counts as inactive or inconclusive; also: nearly all actives have a fitted effect of over 60% in size); conditions: KB-3-1 parental cells viability, CellTiter-Glo, 72 h; at 44.5 µM (top of the series) unless noted
Outline: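 In 1536-well format, 500 cells/well received pinned compound titrations and were incubated 72 h, 5% CO2. Viability was read by CellTiter-Glo; cytotoxic if AC50 < 10 uM and efficacy >50%.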

[6] = High-throughput drug toxicity screening in the BPDCN cell line Gen2.2 (AID 1224824; call rule not given here;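 also: cells exposed to compounds for 48 h before reading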); conditions: Gen2.2 BPDCN cells; at 45.8 µM (top of the series) unless noted
Outline: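 CellTiter-Glo luminescence read after 48 h compound exposure at 37 C defines viability; percent activity set with DMSO as 100% and bortezomib (9.2 uM final) as 0%. 500 exponentially growing cells per well, RPMI plus 10% FBS.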

[7] = High-throughput drug toxicity screening in the BPDCN cell line Cal-1 (AID 1224825; call rule not given here); conditions: Cal-1 BPDCN cell viability, qHTS; at 45.8 µM (top of the series) unless noted
Outline: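 CellTiter-Glo luminescence after 48 h compound exposure; percent activity scaled with DMSO as 100% and bortezomib (9.2 uM final) as 0%. Cal-1 cells seeded at 500/well in RPMI, 10% FBS, no phenol red.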

[8] = qHTS assay for measurement of the activity of small molecule inhibitors on Zika virus induced Caspase-3 activity in human astrocytoma cells (AID 1224859; active = well fitted curve in the direction sought with a large enough effect; an effect the other way counts as inactive or inconclusive); conditions: SNB-19 ZIKV-induced caspase-3/7, luminescence, 6 h; series mostly up to 45.7 µM
Outline: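 Human SNB-19 astrocytoma cells in RPMI 1640 with 10% FBS receive compound one hour ahead of Zika virus at 2 FFU/cell. After 6 h infection, caspase-3/7 activity is detected by Caspase-Glo luminescence.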

[9] = qHTS Screen of the MIPE 4.0 Collection Against Ewings Sarcoma (RDES) (AID 1259252; active = well fitted curve in the direction sought with a large enough effect; an effect the other way counts as inactive or inconclusive; also: nearly all actives have a fitted effect of over 35% in size); conditions: RD-ES Ewing sarcoma viability, CellTiter-Glo, 48 h; series mostly up to 45.8 µM
Outline: (§1)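 Viability screen: 48 h incubation at 37C, 95% humidity, 5% CO2 with serially titrated compound, followed by CellTiter-Glo readout.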

[10] = qHTS Screen of the MIPE 4.0 Collection Against Ewings Sarcoma (TC71) (AID 1259253; active = well fitted curve in the direction sought with a large enough effect; an effect the other way counts as inactive or inconclusive; also: nearly all actives have a fitted effect of over 40% in size); conditions: TC71 Ewing sarcoma viability, CellTiter-Glo, 48 h; series mostly up to 45.8 µM
Outline: as §1

[11] = qHTS Screen of the MIPE 4.0 Collection Against Ewings Sarcoma (EW8) (AID 1259255; active = well fitted curve in the direction sought with a large enough effect; an effect the other way counts as inactive or inconclusive; also: nearly all actives have a fitted effect of over 35% in size); conditions: EW8 Ewing sarcoma viability, CellTiter-Glo, 48 h; series mostly up to 45.8 µM
Outline: as §1

[12] = qHTS Screen of the MIPE 4.0 Collection Against Ewings Sarcoma (TC32) (AID 1259256; active = well fitted curve in the direction sought with a large enough effect; an effect the other way counts as inactive or inconclusive; also: nearly all actives have a fitted effect of over 45% in size); conditions: TC32 Ewing sarcoma viability, CellTiter-Glo, 48 h; series mostly up to 45.8 µM
Outline: as §1

[13] = Immunotoxin (HA22) sensitization/mitigation study. Vehicle arm (PBS) (AID 1159510; call rule not given here; also: potency is read from the fitted curve at half-maximal effect); conditions: cancer cells viability with PBS vehicle (HA22 study); series mostly up to 46.1 µM
[14] = Immunotoxin (SS1P) sensitization/mitigation study. Vehicle arm (DMEM) (AID 1159513; call rule not given here; also: potency is read from the fitted curve at half-maximal effect); conditions: cell viability with vehicle (DMEM); series mostly up to 46.1 µM

Compound: CN1CCN(C(c2ccccc2)c2ccc(Cl)cc2)CC1 (configuration not stated)
- AC50 [1]: 10 µM (active)

Compound: C[C@]12C=CC(=O)N[C@@H]1CC[C@@H]1[C@@H]2CC[C@]2(C)[C@@H](C(=O)Nc3cc(C(F)(F)F)ccc3C(F)(F)F)CC[C@@H]12
- outcome [1]: inactive

Compound: O=C1Nc2ccc(Cl)cc2C(c2ccccc2Cl)=NC1O (configuration not stated)
- outcome [2]: inactive
- outcome [1]: inactive
- outcome [3]: inactive
- outcome [4]: inactive

Compound: Clc1ccc2c(c1)C(c1ccccc1)=NCc1nncn1-2
- outcome [2]: inactive
- outcome [1]: inactive
- outcome [3]: inactive
- outcome [4]: inactive

Compound: CN[C@@H]1CCc2[nH]c3ccc(C(N)=O)cc3c2C1
- outcome [1]: inactive

Compound: O=C1Nc2ccc(Cl)cc2C(c2ccccc2)=NC1O (configuration not stated)
- outcome [1]: inactive
- outcome [3]: inactive
- outcome [4]: inactive

Compound: Cc1nnc2n1-c1ccc(Cl)cc1C(c1ccccc1)=NC2
- outcome [1]: inactive
- outcome [4]: inactive

Compound: CC[C@H]1OC(=O)[C@H](C)C(=O)[C@H](C)[C@@H](O[C@@H]2O[C@H](C)C[C@H](N(C)C)[C@H]2O)[C@](C)(OC)C[C@@H](C)C(=O)[C@H](C)[C@H]2N(CCCCn3cnc(-c4cccnc4)c3)C(=O)O[C@]12C
- outcome [1]: inactive

Compound: C=CC[C@@H]1C=C(C)C[C@H](C)C[C@H](OC)[C@H]2O[C@@](O)(C(=O)C(=O)N3CCCC[C@H]3C(=O)O[C@H](C(C)=C[C@@H]3CC[C@H](O)[C@H](OC)C3)[C@@H](C)[C@@H](O)CC1=O)[C@@H](C)C[C@@H]2OC
- outcome [1]: inactive

Compound: CN1C(=O)C(O)N=C(c2ccccc2)c2cc(Cl)ccc21 (configuration not stated)
- outcome [1]: inactive
- outcome [3]: inactive
- outcome [4]: inactive

Compound: CCN(CC)CC#CCOC(=O)C(O)(c1ccccc1)C1CCCCC1 (configuration not stated)
- outcome [1]: inactive

Compound: NS(=O)(=O)c1cc(Cl)c(Cl)c(S(N)(=O)=O)c1
- outcome [1]: inactive

Compound: O=C(O)c1cc(N=Nc2ccc(O)c(C(=O)O)c2)ccc1O
- outcome [1]: inactive

Compound: Nc1ccn(C[C@@H](CO)OCP(=O)(O)O)c(=O)n1
- outcome [1]: inactive
- outcome [5]: inactive [at 17.4 µM]

Compound: C[C@]12CC[C@@H]3c4ccc(OC(=O)N(CCCl)CCCl)cc4CC[C@H]3[C@@H]1CC[C@@H]2OP(=O)(O)O
- outcome [1]: inactive
- cell viability, % of control (lower = more cytotoxic) [6]: 99.3%
- viability (% of control) [7]: 82.9%
- outcome [8]: inactive
- Potency [9]: inactive
- Potency [10]: inactive
- outcome [11]: inactive
- Potency [12]: inactive
- outcome [5]: inactive

Compound: COCC1=C(C(=O)OC(C)OC(=O)OC(C)C)N2C(=O)[C@@H](NC(=O)/C(=N\OC)c3csc(N)n3)[C@H]2SC1 (some centres not stated)
- outcome [1]: inactive

Compound: CC(C)CN(C[C@@H](O)[C@H](Cc1ccccc1)NC(=O)O[C@H]1CO[C@H]2OCC[C@H]21)S(=O)(=O)c1ccc(N)cc1
- outcome [1]: inactive

Compound: N#Cc1ccc2c(c1)N(CCCN1CCC(O)CC1)c1ccccc1S2
- AC50 [1]: 22.4 µM (active)

Compound: COC(=O)C(c1ccccc1)C1CCCCN1 (configuration not stated)
- outcome [1]: inactive
- outcome [3]: inactive

Compound: CNC(=O)c1ccccc1Sc1ccc2c(/C=C/c3ccccn3)n[nH]c2c1
- Potency [13]: 6.62 µM (active)
- Potency [14]: 1.05 µM (active)
